Data published in the supplement of paper PMC10338343.
± gives the standard deviation.

Tested on: MILI (PIWIL2) piRISC loaded with piRNA #1 (26 nt)
Assay: pre-steady-state target cleavage rate (min^-1); guide: piRNA #1 5'p-UGAGGUAGUAGGUUGUAUAGUAUCCA; MIWI and MILI are mouse PIWI proteins and EfPiwi is from a freshwater sponge; tags in brackets are library labels; higher = faster piRNA-guided slicing of the target
Details: auxiliary factor: 500 nM mouse GTSF1
Method in brief: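 Cleave-'n-Seq: a transcribed, DNA-blocked target RNA library (0.1 nM) was mixed with 1 nM active affinity-purified piRISC carrying one synthetic guide, with or without 500 nM GTSF1 partner protein, in HEPES–potassium acetate buffer at 33 °C for 0–8 or 0–960 min. Uncleaved targets were sequenced and normalised to depth and to weakly complementary targets. Three trials were pooled, and k3 was capped at 0.0001 min^-1. The pre-steady-state cleavage rate came from a burst-and-steady-state fit.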

| Sequence | pre-steady-state target cleavage rate |
| --- | --- |
| GGAGACCUAUGUAUAGAACCUACUACCUCA | 0.0559 ± 0.0092 |
| GGAGAGGAUUCUAUACAACCUACUAGCUCA | 0.0566 ± 0.01 |
| GGAGACCUAUCUUUACAACCUACUACGUCA | 0.0265 ± 0.0062 |
| GGAGACCUUACUAAACAACCUACUACCACA | 0.128 ± 0.017 |
| GGAGACCUAACUAUACGACCUACUACCUCA | 0.0254 ± 0.011 |
| GGAGACCUAUGAUAUGAACGUUCUACCUCA | < 0.0001 |
| GGAGACCUAUGAUAUGAACUACUACCUCA | 0.00657 ± 0.0021 |
| GGAGACCUUACUAUACUACCAACUACCUCA | 0.00617 ± 0.0026 |
| GGAGACCUAUGUAUGCAACCUACUACCUCA | 0.0637 ± 0.0095 |
| GGAGACCUAUGAUAUGUACCUACUACCUGCA | < 0.0001 |
| GGAGACGAUACAAUAGAACCUACUACCUCA | 0.178 ± 0.014 |
| GGAGACGAUUGUAUACAACCUACUACCUCA | 0.0734 ± 0.0068 |
| GGAGACCUAUGAAUACAACCUAUCUACCUCA | 0.00974 ± 0.0026 |
| GGAGACCUAUGAUAUGUUCCUACUACCUGCA | < 0.0001 |
| GGAGAGGAUACUAAACAACCUACUACGUCA | 0.0356 ± 0.0057 |
| GGAGAGGAUACUAUACAUGGUACUACCUCA | 0.00387 ± 0.0028 |
| GGAGACCUAUCAAUACUACCUACUACCUCA | 0.0216 ± 0.0056 |
| GGAGACCUUACUUUACUACCUACUACCUCA | 0.0948 ± 0.01 |
| GGAGACCAUUGUAUACAACCUACUACCUCA | 0.0325 ± 0.0067 |
| GGAGACCUAUGAAUACAACCUACUACCUGA | 0.00268 ± 0.0026 |
| GGAGACCUAUCAAUACAUCCUACUACCUCA | 0.109 ± 0.02 |
| GGAGACCUAUGUAUACUAGCUACUACCUCA | 0.0336 ± 0.0059 |

| Sequence | pre-steady-state target cleavage rate |
| --- | --- |
| GGAGACCUAUGAAUACAACCUAACUACCUCA | 0.00316 ± 0.0021 |
| GGAGACCAUACUAUACUACCUACAACCUCA | 0.185 ± 0.023 |
| GGAGAGGAUACUAAUGAACCUACUACCUCA | 0.0555 ± 0.0058 |
| GGAGACCUAACUAUACAACCUACUGACCUCA | 0.163 ± 0.04 |
| GGAGACCUAACUAUACAUCCUACAACCUCA | 0.246 ± 0.033 |
| GGAGACCAUACUUUACAACGUACUACCUCA | 0.0198 ± 0.0034 |
| GGAGACCUAUGAUUACAUCCUACUACGUCA | 0.00263 ± 0.0026 |
| GGAGUCGAUACUUUACAACCUACUACCUCA | 0.185 ± 0.009 |
| GGAGACCUAUCUAUAUCAACCUACUACCUCA | 0.00847 ± 0.0035 |
| GGAGACCUAAGUAUACAACCUACUUCCUCA | 0.0285 ± 0.0069 |
| GGAGAGGAUACUAUACGACCUACUACCUCA | 0.121 ± 0.0093 |
| GGAGAGGAUACUAUAAACCUACUACCUCA | 0.0203 ± 0.0036 |
| GGAGACCUAACUAUACAACCUACUACACUCA | 0.168 ± 0.028 |
| GGAGACCUAUCUAUACAACCGACUACCUCA | 0.0049 ± 0.003 |
| GGAGACCUAUGAUUACAACCUACUUCCUCA | 0.00303 ± 0.0022 |
| GGAGACCUAUGAAUACAAGCAACUACCUCA | 0.00265 ± 0.0026 |
| GGAGACCUAUGUAAACAACCUACUACCACA | 0.00967 ± 0.0036 |
| GGAGACCUAUGUAUAGCAACCUACUACCUCA | 0.0101 ± 0.003 |
| GGAGACCUAUGAUUAUCAACCUACUACCUCA | 0.00367 ± 0.0025 |
| GGAGACCUAUGAUAACAUCCUACUUCCUCA | 0.00421 ± 0.0027 |
| GGAGACCUAACUAUACAACCUACUAACCUCA | 0.187 ± 0.028 |
| GGAGACCUAUGUUUACAACCUAGUACCUCA | 0.00404 ± 0.0027 |

| Sequence | pre-steady-state target cleavage rate |
| --- | --- |
| GGAGACCUAUGUAUUCAACCUACUAGCUCA | 0.0092 ± 0.0033 |
| GGAGACGAUAGUAUACAACCUACUUCCUCA | 0.0731 ± 0.015 |
| GGAGUGGAUACUUUACAACCUACUACGUCA | 0.0457 ± 0.0058 |
| GGAGACCUAUCUAUACUACCAACUACCUCA | 0.00495 ± 0.0022 |
| GGAGACCUAUGUAUACCAACCUACUACCUCA | 0.00297 ± 0.003 |
| GGAGACCUUAGUAUACAACCUACAACCUCA | 0.0865 ± 0.013 |
| GGAGACCUAUGAUAUCAACUUACUACCUCA | 0.00319 ± 0.0027 |
| GGAGACCUAUCUUUACAACCAACUACCUCA | 0.0039 ± 0.0033 |
| GGAGACCUAUCUAUAUAACCUACUACCUCA | 0.0723 ± 0.0089 |
| GGAGACCUAUCUAUACAUCCAACUACCUCA | 0.00941 ± 0.0034 |
| GGAGACCUUUCUAAACAACCUACUACCUCA | 0.0629 ± 0.012 |
| GGAGACCUAACUAUUGUACCUACUACCUCA | 0.00477 ± 0.0036 |
| GGAGACCUAACUAGUACAACCUACUACCUCA | 0.0828 ± 0.019 |
| GGAGACCUAUCUAUACUACCUACAACCUCA | 0.0808 ± 0.009 |
| GGAGACCUUACUAUUGUACCUACUACCUCA | 0.0232 ± 0.0049 |
| GGAGACCUAUGAUAUGAACCUAGCUACCUCA | < 0.0001 |
| GGAGACGAUACAAUUCAACCUACUACCUCA | 0.147 ± 0.01 |
| GGAGACCAUACAAUACAACCUAGUACCUCA | 0.0587 ± 0.011 |
| GGAGACCAUACUAUACAACCUACAAGCUCA | 0.0598 ± 0.015 |
| GGAGACCUAUGAACUACAACCUACUACCUCA | 0.00389 ± 0.0029 |
| GGAGACCUAUGUAUACAUCGUACUACCUCA | 0.00791 ± 0.003 |
| GGAGACCUAUGAAUACAACCGACUACCUCA | 0.00328 ± 0.003 |
